Experimental data as given in the supplement of paper PMC8728848.
Shown is part of a subset that was picked to be rich in the strongest signals.

B1: SRS2 (Toxoplasma gondii), O15695 (protein)
chain: MATRASLARQKTGAACLAVLTASPSVVAAKPWKRWVGVSVILASAFAVGVSAGPPYRYEPEKFTCRPKKGILSQWVSLLYQVQHNITFACEEATPVPTTLISEEHGLMVCAENMTPEECEANPAPLSAFLPGATKEWVTGDSVLTGLKISVPESQYPANAKSFRVGCRHNTKTGNTCMLTIHVEPRDPAVERQEARCSYTENSTLPKIFVTKDSNTMTLACGPHGAPMPESYTENYCSTPDTCDEKPFTSVIPGYLSKWFFGDPKSPLGARVRIPPEQIPSSPQINYFGCTGPTEGEGPKYNCTVPVPLGGGDPSEGSRPGGGSGGGKRGGGQGGGGSLAGFDFRQGSARHSLPSRMALSASALLAMTALAY
B2: RBMC1 (Vibrio cholerae) (protein)
chain: QQSQRVVTADNLMYLRSGFAIDAIGTTVNNLVGGPVQGTNGGVLRAPIALDQLQSVEVTSGLYNWGGYHIVAIKFTMKDGSSVLLGSTHYASNKKVETYTVPQGKRIKQINVWTGGWLVEGFQFVY

What was measured:
Assay in all cases: glycan array binding signal (z-score within array); higher = stronger binding
Conditions in all cases: glycan notation: IUPAC condensed, linker removed
Fuc(a1-2)Gal = biological target: Fuc(a1-2)Gal
In short: (§1)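 Glycan array data were curated from 3228 arrays in the Consortium for Functional Glycomics database and kept only where the protein sequence was available. Glycan names were converted to IUPAC-condensed notation, and columns mapping to the same glycan were averaged. The binding signal is a within-array Z-score, averaged across arrays of the same protein sequence at different concentrations or buffers and across linkers. Negative Z-scores can be read as non-binding.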

[1] = biological target: Fuc(a1-2)Gal(b1-3)GalNAc(b1-3)Gal(a1-4)Gal(b1-4)Glc
In short: as §1

Fuc(a1-2)Gal(b1-4)Glc6S = biological target: Fuc(a1-2)Gal(b1-4)Glc6S
In short: as §1

[2] = biological target: Fuc(a1-2)Gal(b1-4)GlcNAc(b1-3)Gal(b1-4)GlcNAc
In short: as §1

[3] = biological target: Fuc(a1-2)Gal(b1-4)GlcNAc6S
In short: as §1

[4] = biological target: Fuc(a1-2)[GalNAc(a1-3)]Gal(b1-3)GlcNAc(b1-2)Man(a1-3)[Fuc(a1-2)[GalNAc(a1-3)]Gal(b1-3)GlcNAc(b1-2)Man(a1-6)]Man(b1-4)GlcNAc(b1-4)GlcNAc
In short: as §1

[5] = biological target: Fuc(a1-2)[GalNAc(a1-3)]Gal(b1-4)GlcNAc(b1-3)Gal(b1-4)GlcNAc(b1-3)Gal(b1-4)GlcNAc
In short: as §1

Fuc(a1-3)GlcNAc = biological target: Fuc(a1-3)GlcNAc
In short: as §1

Gal(a1-3)Gal(b1-4)Glc = biological target: Gal(a1-3)Gal(b1-4)Glc
In short: as §1

Gal(a1-3)Gal(b1-4)GlcNAc = biological target: Gal(a1-3)Gal(b1-4)GlcNAc
In short: as §1

Gal(a1-3)GalNAc = biological target: Gal(a1-3)GalNAc
In short: as §1

[6] = biological target: Gal(b1-3)GalNAc(a1-3)[Fuc(a1-2)]Gal(b1-4)GlcNAc
In short: as §1

Gal(b1-3)GlcNAc = biological target: Gal(b1-3)GlcNAc
In short: as §1

[7] = biological target: Gal(b1-3)[Fuc(a1-4)]GlcNAc
In short: as §1

[8] = biological target: Gal(b1-3)[Fuc(a1-4)]GlcNAc(b1-3)Gal(b1-4)GlcNAc
In short: as §1

[9] = biological target: Gal(b1-4)GalNAc(b1-3)[Fuc(a1-2)]Gal(b1-4)GlcNAc
In short: as §1

Gal(b1-4)Glc6S = biological target: Gal(b1-4)Glc6S
In short: as §1

[10] = biological target: Gal(b1-4)GlcNAc(b1-2)Man(a1-3)[Gal(b1-4)GlcNAc(b1-2)Man(a1-6)]Man(b1-4)GlcNAc(b1-4)[Fuc(a1-6)]GlcNAc
In short: as §1

[11] = biological target: Gal(b1-4)GlcNAc(b1-2)Man(a1-6)[GlcNAc(b1-2)Man(a1-3)]Man(b1-4)GlcNAc(b1-4)GlcNAc
In short: as §1

[12] = biological target: Gal(b1-4)GlcNAc(b1-3)[Gal(b1-4)GlcNAc(b1-6)]GalNAc
In short: as §1

[13] = biological target: Gal3S(b1-4)[Fuc(a1-3)]Glc6S
In short: as §1

[14] = biological target: GalNAc(a1-3)GalNAc(a1-3)Gal(a1-4)Gal(b1-4)GlcNAc
In short: as §1

[15] = biological target: GalNAc(b1-3)Gal(a1-4)Gal(b1-4)GlcNAc(b1-3)Gal(b1-4)Glc
In short: as §1

[16] = biological target: GlcNAc(a1-4)Gal(b1-4)GalNAc
In short: as §1

[17] = biological target: GlcNAc(a1-4)Gal(b1-4)GlcNAc(b1-3)Gal(b1-4)[Fuc(a1-3)]GlcNAc(b1-3)Gal(b1-4)[Fuc(a1-3)]GlcNAc
In short: as §1

[18] = biological target: GlcNAc(b1-2)Man(a1-3)[GlcNAc(b1-2)Man(a1-6)]Man(b1-4)GlcNAc(b1-4)[Fuc(a1-6)]GlcNAc
In short: as §1

GlcNAc3Prop(b1-4)GlcNAc = biological target: GlcNAc3Prop(b1-4)GlcNAc
In short: as §1

[19] = biological target: Man(a1-2)Man(a1-6)[Man(a1-3)]Man(a1-6)[Man(a1-2)Man(a1-2)Man(a1-3)]Man
In short: as §1

[20] = biological target: Neu5Ac(a2-3)Gal(b1-3)GlcNAc(b1-3)GalNAc
In short: as §1

[21] = biological target: Neu5Ac(a2-3)Gal(b1-4)[Fuc(a1-3)]GlcNAc(b1-3)GalNAc
In short: as §1

[22] = biological target: Neu5Ac(a2-6)Gal(b1-4)GlcNAc(b1-2)Man(a1-6)[Gal(b1-4)GlcNAc(b1-2)Man(a1-3)]Man(b1-4)GlcNAc(b1-4)GlcNAc
In short: as §1

[23] = biological target: Neu5Ac(a2-6)Gal(b1-4)GlcNAc(b1-3)Gal(b1-4)[Fuc(a1-3)]GlcNAc(b1-3)Gal(b1-4)[Fuc(a1-3)]GlcNAc
In short: as §1

[24] = biological target: Neu5Gc(a2-6)Gal(b1-4)GlcNAc
In short: as §1

[25] = biological target: Neu5Ac(a2-6)Gal(b1-4)GlcNAc(b1-2)Man(a1-3)[Neu5Ac(a2-6)Gal(b1-4)GlcNAc(b1-2)Man(a1-6)]Man(b1-4)GlcNAc(b1-4)[Fuc(a1-6)]GlcNAc
In short: as §1

[26] = biological target: Neu5Ac(a2-6)Gal(b1-4)GlcNAc(b1-2)Man(a1-6)[Man(a1-3)]Man(b1-4)GlcNAc(b1-4)GlcNAc
In short: as §1

Neu5Ac(a2-6)GalNAc = biological target: Neu5Ac(a2-6)GalNAc
In short: as §1

[27] = biological target: Neu5Gc(a2-3)Gal(b1-3)[Fuc(a1-4)]GlcNAc
In short: as §1

[28] = biological target: Neu5Gc(a2-8)Neu5Ac(a2-3)Gal(b1-4)GlcNAc
In short: as §1

Binder | glycan array binding signal (z-score) (Fuc(a1-2)Gal) | glycan array binding signal (z-score) [1] | glycan array binding signal (z-score) (Fuc(a1-2)Gal(b1-4)Glc6S) | glycan array binding signal (z-score) [2] | glycan array binding signal (z-score) [3] | glycan array binding signal (z-score) [4] | glycan array binding signal (z-score) [5] | glycan array binding signal (z-score) (Fuc(a1-3)GlcNAc) | glycan array binding signal (z-score) (Gal(a1-3)Gal(b1-4)Glc) | glycan array binding signal (z-score) (Gal(a1-3)Gal(b1-4)GlcNAc) | glycan array binding signal (z-score) (Gal(a1-3)GalNAc) | glycan array binding signal (z-score) [6] | glycan array binding signal (z-score) (Gal(b1-3)GlcNAc) | glycan array binding signal (z-score) [7] | glycan array binding signal (z-score) [8] | glycan array binding signal (z-score) [9] | glycan array binding signal (z-score) (Gal(b1-4)Glc6S) | glycan array binding signal (z-score) [10] | glycan array binding signal (z-score) [11] | glycan array binding signal (z-score) [12] | glycan array binding signal (z-score) [13] | glycan array binding signal (z-score) [14] | glycan array binding signal (z-score) [15] | glycan array binding signal (z-score) [16] | glycan array binding signal (z-score) [17] | glycan array binding signal (z-score) [18] | glycan array binding signal (z-score) (GlcNAc3Prop(b1-4)GlcNAc) | glycan array binding signal (z-score) [19] | glycan array binding signal (z-score) [20] | glycan array binding signal (z-score) [21] | glycan array binding signal (z-score) [22] | glycan array binding signal (z-score) [23] | glycan array binding signal (z-score) [24] | glycan array binding signal (z-score) [25] | glycan array binding signal (z-score) [26] | glycan array binding signal (z-score) (Neu5Ac(a2-6)GalNAc) | glycan array binding signal (z-score) [27] | glycan array binding signal (z-score) [28]
B1 | 0.535 | 0.231 | 0.222 | 0.699 | 0.345 | -0.13 | 0.391 | 0.522 | -0.428 | 0.159 | 0.369 | -0.437 | -0.506 | -0.246 | -0.495 | -0.802 | -0.35 | 1.54 | 1.51 | 6.82 | 2.13 | 0.55 | -0.134 | -0.448 | 2.07 | 14.3 | 0.829 | 0.304 | 1.3 | 1.72 | -0.203 | 0.576 | -0.03 | – | – | – | – | –
B2 | – | – | – | – | – | – | – | – | – | – | – | – | – | – | – | – | – | – | – | – | – | – | – | – | – | – | – | – | – | – | 3.13 | – | – | 11.9 | -0.031 | -0.35 | -0.039 | -0.406
